What is called inhibition is the drop in the measured response relative to a control, in per cent.

SMILES strings stand for the structures.

In the first assay the target is Mitogen-activated protein kinase 11 (Homo sapiens) (UniProt Q15759). To be noted: at 1 µM.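 Also: values are mean percent inhibition of p38beta.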
Mitogen-activated protein kinase 11 (Homo sapiens), sequence (Q15759 whole entry): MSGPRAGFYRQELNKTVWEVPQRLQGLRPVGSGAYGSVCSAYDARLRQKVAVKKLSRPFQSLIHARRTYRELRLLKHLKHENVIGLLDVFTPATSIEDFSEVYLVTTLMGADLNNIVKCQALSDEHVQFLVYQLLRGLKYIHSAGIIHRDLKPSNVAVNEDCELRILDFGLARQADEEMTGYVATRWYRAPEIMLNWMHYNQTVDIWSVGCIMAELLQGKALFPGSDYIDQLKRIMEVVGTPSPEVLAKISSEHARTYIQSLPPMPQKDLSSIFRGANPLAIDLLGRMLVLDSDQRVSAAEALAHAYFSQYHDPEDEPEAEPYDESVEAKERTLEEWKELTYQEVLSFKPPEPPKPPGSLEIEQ
For the molecule `CN1CCN(C(=O)c2ccc(NC(=O)Nc3ccc(N(C)c4ccnc(Nc5ccc(CS(C)(=O)=O)cc5)n4)cc3)cc2)CC1`, the inhibition was 3.23%.

Regarding `Oc1cccc(-c2nc(-c3ccccc3)[nH]c2-c2ccncc2)c1`, the inhibition was 47.7%.

As for `COc1cccc(-n2ncc3c(N/N=C/c4ccc(C)cc4)ncnc32)c1`, the inhibition was 4.42%.

Turning to `CN(C)CCCn1c(-c2nonc2N)nc2cnccc21`, the inhibition came to 8.3%.

Consider `NS(=O)(=O)c1cccc(-c2cc3ccncc3cc2OCc2ccccc2)c1`, for which the inhibition came to 5.6%.

Regarding `O=C1Nc2ccccc2/C1=C/Nc1ccc2[nH]c(=O)[nH]c2c1`, the inhibition came to 9.63%.

Turning to `Cc1ccc(C(=O)NC2CC2)cc1-c1ccc2[nH]ncc2c1`, the inhibition came to 28.2%.

On to `N#Cc1c(NC(=O)c2ccccc2F)sc2c1CCCC2`, for which the inhibition is 2.26%.

`COC(=O)c1ccc2c(c1)C(=Cc1cc(Br)c(O)c(Br)c1)C(=O)N2`: the inhibition came out at 4.68%.

For `NS(=O)(=O)c1ccc(N/N=C2\C(=O)Nc3ccc(Cl)cc32)cc1`, the inhibition was determined as 5.91%.

Regarding `O=C(Nc1ccc(Oc2ccc3[nH]c(NC(=O)c4ccco4)nc3c2)cc1)Nc1cc(C(F)(F)F)ccc1F`, the inhibition was 31.7%.

For the molecule `CS(=O)(=O)Nc1cccc(-c2ccc3c(NC(=O)C4CC4)n[nH]c3c2)c1`, the inhibition was 10.1%.

With `c1ccc(Nc2ncc(-c3ccccc3)o2)cc1`, the inhibition was found to be 5.93%.

As to `CC(C)c1ccc(Nc2nccc(-c3cnn4ncccc34)n2)cc1`, the inhibition was found to be 5.44%.

For the molecule `CCS(=O)(=O)c1ccc(OC)c(Nc2ncc(-c3cccc(OC)c3)o2)c1`, the inhibition was 5.17%.

On to `N#Cc1cccc(Nc2nccc(-c3cnn4ncccc34)n2)c1`, for which the inhibition is 14%.

Take `COc1cc2ncnc(Nc3ccc4c(cnn4Cc4ccccc4)c3)c2cc1OC`: the inhibition worked out at 1.39%.

As to `COc1cc2ncn(-c3cc(OCc4ccccc4S(C)(=O)=O)c(C#N)s3)c2cc1OC`, the inhibition is 6.97%.

`CN(c1ccc(NC(=O)Nc2ccc(OC(F)(F)F)cc2)cc1)c1ccnc(Nc2cccc(S(N)(=O)=O)c2)n1`: the inhibition worked out at 16.7%.

For the molecule `ON=C1CCc2cc(-c3nc(C4CCNCC4)[nH]c3-c3ccncc3)ccc21`, the inhibition was found to be 33.1%.

Consider `[O-][S+]1CCN(Cc2ccc(-c3ccc4ncnc(Nc5ccc(OCc6ccccc6)c(Cl)c5)c4c3)o2)CC1`, for which the inhibition amounted to 5.76%.

In the case of `NS(=O)(=O)c1ccc(NC=C2C(=O)Nc3ccc4ncsc4c32)cc1`, the inhibition was 27.3%.

Turning to `OCc1ccc(-c2nc(-c3ccccn3)c(-c3ccc4c(c3)OCO4)[nH]2)cc1`, the inhibition is 4.4%.

In the case of `COc1cc(Nc2nccc(-c3cnn4ncccc34)n2)cc(OC)c1`, the inhibition is 10.7%.

In the case of `Cc1ccc2c(-c3ccnc(Nc4ccc5c(c4)OCCO5)n3)c(-c3ccc(C(F)(F)F)cc3)nn2n1`, the inhibition came to 5.75%.

As to `Nc1nccc(-c2c(-c3ccc(F)cc3)ncn2CCCN2CCOCC2)n1`, the inhibition is 20.2%.

Turning to `COc1cccc(-n2nc(C)c3c(N/N=C(\C)c4ccncc4)ncnc32)c1`, the inhibition was found to be 0.17%.

`Nc1nccc(-c2c(-c3ccc(F)cc3)nn3cc(C(F)(F)F)ccc23)n1`: the inhibition came out at 10.5%.

Take `COc1cc(/C=N/Nc2ncnc3c2cnn3C(C)C)ccc1O`: the inhibition worked out at 2.61%.

`NC(=O)c1cccc(Nc2nccc(Nc3cccc(F)c3)n2)c1`: the inhibition came out at 1.67%.

As to `COC(=O)Nc1nc2cc(Oc3ccc(NC(=O)Nc4cccc(Br)c4)cc3)ccc2[nH]1`, the inhibition is 17%.

For the molecule `NS(=O)(=O)c1ccc(Nc2cc(-c3cccc(O)c3)n[nH]2)cc1`, the inhibition worked out at 9.77%.

With `Cc1ccc2c(-c3ccnc(Nc4cccc(C(F)(F)F)c4)n3)c(-c3ccccc3)nn2n1`, the inhibition turned out to be 45.1%.

In another assay the target is T1, Mitogen-activated protein kinase 13 (Homo sapiens) (UniProt O15264).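 Also: reported value is the mean percent inhibition of p38delta.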
T1 sequence (whole entry): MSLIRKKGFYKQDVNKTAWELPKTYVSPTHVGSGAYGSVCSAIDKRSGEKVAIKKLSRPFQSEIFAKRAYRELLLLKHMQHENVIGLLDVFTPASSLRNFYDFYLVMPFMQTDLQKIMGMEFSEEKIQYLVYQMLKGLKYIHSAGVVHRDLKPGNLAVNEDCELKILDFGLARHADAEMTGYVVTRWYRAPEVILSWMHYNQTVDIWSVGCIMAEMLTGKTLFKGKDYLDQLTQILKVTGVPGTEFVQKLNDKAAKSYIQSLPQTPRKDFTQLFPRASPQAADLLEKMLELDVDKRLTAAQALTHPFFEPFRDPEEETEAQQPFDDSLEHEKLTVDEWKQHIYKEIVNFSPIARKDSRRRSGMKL
As to conditions: at 0.1 µM.
For `CN1CCN(C(=O)c2ccc(NC(=O)Nc3ccc(N(C)c4ccnc(Nc5ccc(CS(C)(=O)=O)cc5)n4)cc3)cc2)CC1`, the inhibition is 1.15%.

In the case of `Oc1cccc(-c2nc(-c3ccccc3)[nH]c2-c2ccncc2)c1`, the inhibition worked out at 1.41%.

As for `COc1cccc(-n2ncc3c(N/N=C/c4ccc(C)cc4)ncnc32)c1`, the inhibition was determined as 4.61%.

For the molecule `CN(C)CCCn1c(-c2nonc2N)nc2cnccc21`, the inhibition was 1.23%.

On to `NS(=O)(=O)c1cccc(-c2cc3ccncc3cc2OCc2ccccc2)c1`, for which the inhibition was -1.11%.

Consider `O=C1Nc2ccccc2/C1=C/Nc1ccc2[nH]c(=O)[nH]c2c1`, for which the inhibition is 3.8%.

`Cc1ccc(C(=O)NC2CC2)cc1-c1ccc2[nH]ncc2c1`: the inhibition is -4.94%.

For `N#Cc1c(NC(=O)c2ccccc2F)sc2c1CCCC2`, the inhibition was -1.92%.

Consider `COC(=O)c1ccc2c(c1)C(=Cc1cc(Br)c(O)c(Br)c1)C(=O)N2`, for which the inhibition came out at 3.43%.

Regarding `NS(=O)(=O)c1ccc(N/N=C2\C(=O)Nc3ccc(Cl)cc32)cc1`, the inhibition turned out to be 1.25%.

With `O=C(Nc1ccc(Oc2ccc3[nH]c(NC(=O)c4ccco4)nc3c2)cc1)Nc1cc(C(F)(F)F)ccc1F`, the inhibition was found to be 1.18%.

`CS(=O)(=O)Nc1cccc(-c2ccc3c(NC(=O)C4CC4)n[nH]c3c2)c1`: the inhibition was -1.65%.

With `c1ccc(Nc2ncc(-c3ccccc3)o2)cc1`, the inhibition came to 4.95%.

`CC(C)c1ccc(Nc2nccc(-c3cnn4ncccc34)n2)cc1`: the inhibition was 1.62%.

As for `CCS(=O)(=O)c1ccc(OC)c(Nc2ncc(-c3cccc(OC)c3)o2)c1`, the inhibition is 1.24%.

For `N#Cc1cccc(Nc2nccc(-c3cnn4ncccc34)n2)c1`, the inhibition came to 12.9%.

Regarding `COc1cc2ncnc(Nc3ccc4c(cnn4Cc4ccccc4)c3)c2cc1OC`, the inhibition was 3.21%.

Regarding `COc1cc2ncn(-c3cc(OCc4ccccc4S(C)(=O)=O)c(C#N)s3)c2cc1OC`, the inhibition worked out at 1.05%.

For `CN(c1ccc(NC(=O)Nc2ccc(OC(F)(F)F)cc2)cc1)c1ccnc(Nc2cccc(S(N)(=O)=O)c2)n1`, the inhibition amounted to 2.86%.

For the molecule `ON=C1CCc2cc(-c3nc(C4CCNCC4)[nH]c3-c3ccncc3)ccc21`, the inhibition was -0.29%.

Take `[O-][S+]1CCN(Cc2ccc(-c3ccc4ncnc(Nc5ccc(OCc6ccccc6)c(Cl)c5)c4c3)o2)CC1`: the inhibition is 1.28%.

`NS(=O)(=O)c1ccc(NC=C2C(=O)Nc3ccc4ncsc4c32)cc1`: the inhibition came out at 1.67%.

As to `OCc1ccc(-c2nc(-c3ccccn3)c(-c3ccc4c(c3)OCO4)[nH]2)cc1`, the inhibition turned out to be 3.05%.

Take `COc1cc(Nc2nccc(-c3cnn4ncccc34)n2)cc(OC)c1`: the inhibition was found to be 1.49%.

On to `Cc1ccc2c(-c3ccnc(Nc4ccc5c(c4)OCCO5)n3)c(-c3ccc(C(F)(F)F)cc3)nn2n1`, for which the inhibition was determined as 0.71%.

For `Nc1nccc(-c2c(-c3ccc(F)cc3)ncn2CCCN2CCOCC2)n1`, the inhibition was determined as 2.28%.

Consider `COc1cccc(-n2nc(C)c3c(N/N=C(\C)c4ccncc4)ncnc32)c1`, for which the inhibition was -0.04%.

Consider `Nc1nccc(-c2c(-c3ccc(F)cc3)nn3cc(C(F)(F)F)ccc23)n1`, for which the inhibition stood at 0.69%.

On to `COc1cc(/C=N/Nc2ncnc3c2cnn3C(C)C)ccc1O`, for which the inhibition came to 1.12%.

Regarding `NC(=O)c1cccc(Nc2nccc(Nc3cccc(F)c3)n2)c1`, the inhibition is -0.02%.

On to `COC(=O)Nc1nc2cc(Oc3ccc(NC(=O)Nc4cccc(Br)c4)cc3)ccc2[nH]1`, for which the inhibition was found to be 2.44%.

For the molecule `NS(=O)(=O)c1ccc(Nc2cc(-c3cccc(O)c3)n[nH]2)cc1`, the inhibition came to 2.03%.

Take `Cc1ccc2c(-c3ccnc(Nc4cccc(C(F)(F)F)c4)n3)c(-c3ccccc3)nn2n1`: the inhibition came out at 4.66%.

Source of the values: ChEMBL document CHEMBL1961873, “Compounds: GSK PKIS; Assays: Nanosyn kinase panel” (2012).
